Where a name gives a salt, the structure may show the parent alone.
What was measured:
Settings in all cases: compound concentration in added solution (µM; 5 µl added to 20 µl cells): 10; 18 h
A431 [1] = assay: LBPA endosome anti-LBPA integrated intensity (sum per cell), Z-score; higher = more LBPA staining
Outline: (§1)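 HeLa MZ or A431 cells (3,500/well in 20 µl) were seeded onto 5 µl of 10 µM compound solution in duplicate 384-well imaging plates, incubated 18 h, then fixed in 4% PFA. Cells were stained with 6C4 anti-LBPA antibody, filipin, propidium iodide and CellTracker green, and four 20× images were taken per well. MetaXpress segmentation gave per-cell integrated LBPA or filipin intensity, either whole-cell or within LBPA endosomes. Values are Z-scores normalised in AcuityXpress.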

HeLa MZ [2] = assay: as above
Outline: as §1

A431 [3] = assay: whole-cell filipin (free cholesterol) integrated intensity, Z-score; higher = more cholesterol staining
Outline: as §1

HeLa MZ [4] = assay: as above
Outline: as §1

A431 [5] = assay: filipin (cholesterol) integrated intensity within LBPA endosomes, Z-score; higher = more cholesterol in LBPA endosomes
Outline: as §1

HeLa MZ [6] = assay: as above
Outline: as §1

Row | SMILES | LBPA endosome anti-LBPA integrated intensity (z-score) (A431 [1]) | LBPA endosome anti-LBPA integrated intensity (z-score) (HeLa MZ [2]) | whole-cell filipin (z-score) (A431 [3]) | whole-cell filipin (z-score) (HeLa MZ [4]) | filipin (z-score) (A431 [5]) | filipin (z-score) (HeLa MZ [6])
1 | C#CCN(C)CCCOc1ccc(Cl)cc1Cl [Clorgyline hydrochloride] | -0.292 | 0.155 | -1.09 | -0.252 | -0.435 | -0.359
2 | Cc1cccc(C)c1OCC(C)N (stereo not given) [Mexiletine hydrochloride] | -0.572 | -0.935 | -0.883 | -0.901 | -0.495 | -0.576
3 | COc1ccc(C2CNC(=O)C2)cc1OC1CCCC1 (stereo not given) [Rolipram] | -0.493 | -0.432 | -0.586 | -0.445 | -0.453 | -0.525
4 | Nc1ccc(S(N)(=O)=O)cc1 [Sulfanilamide] | -0.59 | -0.84 | -0.27 | 0.397 | -0.496 | -0.373
5 | C[N+](C)(C)CCOC(N)=O [Carbachol] | -0.538 | -0.848 | -0.548 | -0.381 | -0.44 | -0.42
6 | CCCCNc1cc(C(=O)O)cc(S(N)(=O)=O)c1Oc1ccccc1 [Bumetanide] | -0.516 | -0.493 | -0.507 | -0.553 | -0.588 | -0.565
7 | CCCNC(C)(C)COC(=O)c1ccccc1 [Meprylcaine hydrochloride] | -0.522 | -0.427 | -0.299 | -0.094 | -0.429 | -0.419
8 | Nc1ccccc1S(N)(=O)=O [2-Aminobenzenesulfonamide] | -0.461 | -0.0157 | -0.474 | -0.217 | -0.417 | -0.589
9 | COc1ccc(CC2c3cc(OC)c(OC)cc3CC[N+]2(C)CCC(=O)OCCCCCOC(=O)CC[N+]2(C)CCc3cc(OC)c(OC)cc3C2Cc2ccc(OC)c(OC)c2)cc1OC (stereo not given) [Atracurium besylate] | -0.229 | -0.154 | -0.0896 | -0.584 | -0.0589 | 0.0777
10 | CC(C)NC[C@@H](O)COc1ccc(CC(N)=O)cc1 [(R)-(+)-Atenolol] | -0.596 | -1.65 | -0.23 | -0.591 | -0.512 | -0.472
11 | C[C@]12C=CC(=O)C=C1CC[C@H]1[C@@H]3C[C@@H](O)[C@](O)(C(=O)CO)[C@@]3(C)C[C@H](O)[C@@]12F [Triamcinolone] | -0.203 | -0.607 | -0.346 | -0.264 | -0.211 | -0.572
12 | O=C(OCCOCCO)c1ccccc1Nc1cccc(C(F)(F)F)c1 [Etofenamate] | -0.474 | -0.295 | -0.883 | -1.24 | -0.564 | -0.692
13 | COc1ccc([C@@H]2CC(=O)c3c(O)cc(O[C@@H]4O[C@H](CO[C@@H]5O[C@@H](C)[C@H](O)[C@@H](O)[C@H]5O)[C@@H](O)[C@H](O)[C@H]4O)cc3O2)cc1O [Hesperidin] | -0.494 | -1.29 | -0.6 | -0.779 | -0.447 | -0.68
14 | CCOC(=O)[N-]c1c[n+](N2CCOCC2)no1 [Molsidomine] | -0.56 | 0.0751 | -0.59 | -0.136 | -0.558 | -0.532
15 | Cc1ccc(-c2cc(C(F)(F)F)nn2-c2ccc(S(N)(=O)=O)cc2)cc1 [Celecoxib] | -0.0813 | 0.702 | 0.406 | 0.113 | -0.205 | -0.22
16 | CC(CN1c2ccccc2Sc2ccccc21)N(C)C (stereo not given) [Promethazine hydrochloride] | 2.24 | 1.7 | 2.37 | 0.806 | 2.23 | 1.73
17 | CO[C@@]1(NC(=O)CSCC#N)C(=O)N2C(C(=O)O)=C(CSc3nnnn3C)CS[C@@H]21 [Cefmetazole sodium salt] | -0.329 | 0.139 | -0.215 | -0.0972 | -0.434 | -0.479
18 | C[C@@H](O)[C@H]1C(=O)N2C(C(=O)O)=C(S[C@@H]3CN[C@H](C(=O)N(C)C)C3)[C@H](C)[C@H]12 [Meropenem] | -0.501 | -0.52 | 0.0963 | -0.649 | -0.531 | -0.725
19 | CC(c1cc2ccccc2s1)N(O)C(N)=O (stereo not given) [Zileuton] | -0.514 | -0.465 | -0.358 | -0.366 | -0.391 | -0.425
20 | CN1CCC(=C2c3ccccc3CCc3sccc32)CC1 [Pizotifen malate] | 2.92 | 2.11 | 2.58 | -0.0276 | 2.82 | 1.53
21 | CS(=O)(=O)OCCCCOS(C)(=O)=O [Busulfan] | -0.537 | -0.499 | -0.466 | 0.544 | -0.535 | -0.476
22 | O=C(O)c1cccnc1 [Niacin] | -0.578 | -1.61 | -0.557 | -0.648 | -0.464 | -0.617
23 | CCOC(=O)C(C)(C)Oc1ccc(Cl)cc1 [Clofibrate] | -0.34 | -0.523 | -0.116 | -0.429 | -0.352 | -0.657
24 | C[C@H]1O[C@H](O[C@H]2[C@H](O)[C@@H](O)[C@@H](O[C@H]3[C@H](O)[C@@H](O)C(O)O[C@@H]3CO)O[C@@H]2CO)[C@H](O)[C@@H](O)[C@@H]1N[C@H]1C=C(CO)[C@@H](O)[C@H](O)[C@H]1O (stereo not given in full) [Acarbose] | -0.482 | -0.645 | -0.828 | -0.123 | -0.508 | -0.442
25 | Cc1onc(-c2c(F)cccc2Cl)c1C(=O)N[C@@H]1C(=O)N2[C@@H]1SC(C)(C)[C@@H]2C(=O)O [Flucloxacillin sodium] | -0.384 | 0.147 | -0.112 | -0.558 | -0.348 | -0.62

Row | SMILES | LBPA endosome anti-LBPA integrated intensity (z-score) (A431 [1]) | LBPA endosome anti-LBPA integrated intensity (z-score) (HeLa MZ [2]) | whole-cell filipin (z-score) (A431 [3]) | whole-cell filipin (z-score) (HeLa MZ [4]) | filipin (z-score) (A431 [5]) | filipin (z-score) (HeLa MZ [6])
26 | CCCCC(C)(O)C/C=C/[C@H]1[C@H](O)CC(=O)[C@@H]1CCCCCCC(=O)OC (mixture of isomers) [Misoprostol] | -0.446 | -0.811 | 0.395 | -0.741 | -0.436 | -0.608
27 | CC(=O)N1CCN(c2ccc(OCC3COC(Cn4ccnc4)(c4ccc(Cl)cc4Cl)O3)cc2)CC1 (stereo not given) [Ketoconazole] | 1.81 | 1.94 | 3.72 | 3.7 | 3.52 | 4.06
28 | CC/C(=C(\c1ccccc1)c1ccc(OCCN(C)C)cc1)c1ccccc1 [Tamoxifen citrate] | 2.11 | 0.441 | 0.819 | 0.438 | 2.05 | 2.47
29 | CCN(CC)CCOc1ccc(C(=C(Cl)c2ccccc2)c2ccccc2)cc1 [Clomiphene citrate (Z,E)] | 1.86 | 0.54 | 0.0851 | 1.03 | 2.72 | 3.06
30 | O=S(=O)(O)CCS [Mesna] | -0.366 | 0.0893 | -0.163 | 0.141 | -0.454 | -0.55
31 | COc1ccc2cc(CCC(C)=O)ccc2c1 [Nabumetone] | -0.302 | 0.891 | -0.304 | 0.488 | -0.495 | -0.175
32 | CCn1cc(C(=O)O)c(=O)c2cc(F)c(N3CCNCC3)nc21 [Enoxacin] | -0.309 | -0.0536 | 0.119 | 0.315 | -0.364 | -0.345
33 | C[N+]1(C)CCC(OC(=O)C(O)(c2ccccc2)C2CCCC2)C1 (stereo not given) [Glycopyrrolate] | -0.432 | -0.329 | -0.296 | -0.075 | -0.498 | -0.443
34 | CC(C(=O)O)c1ccc2c(c1)Cc1cccnc1O2 (stereo not given) [Pranoprofen] | -0.52 | -0.228 | -0.251 | -0.607 | -0.527 | -0.553
35 | COc1cc(Cc2cnc(N)nc2N)cc(OC)c1OC [Trimethoprim] | -0.479 | -0.434 | -0.787 | -0.667 | -0.515 | -0.558
36 | CCCCCN(CCCCC)C(=O)C(CCC(=O)O)NC(=O)c1ccc(Cl)c(Cl)c1 (stereo not given) [Lorglumide sodium salt] | -0.556 | 0.0228 | -0.478 | -0.52 | -0.482 | -0.502
37 | C[C@]12CC[C@@H]3c4ccc(O)cc4CC[C@H]3[C@@H]1C[C@@H](O)[C@@H]2O [Estriol] | -0.219 | 0.135 | -0.24 | -0.552 | -0.367 | -0.397
38 | O=C(c1ccccc1)c1ccc2n1CCC2C(=O)O (stereo not given) [Ketorolac tromethamine] | -0.483 | 0.0549 | -0.702 | -0.443 | -0.478 | -0.538
39 | CN(C)c1ccc(O)c2c1C[C@H]1C[C@H]3[C@H](N(C)C)C(O)=C(C(N)=O)C(=O)[C@@]3(O)C(O)=C1C2=O [Minocycline hydrochloride] | -0.618 | -1.91 | -1.01 | -1.52 | -0.639 | -0.888
40 | CN(Cc1cc(Br)cc(Br)c1N)C1CCCCC1 [Bromhexine hydrochloride] | -0.251 | -1.52 | 0.328 | -0.199 | -0.159 | -0.552
41 | NS(=O)(=O)c1cc(Cl)c(Cl)c(S(N)(=O)=O)c1 [Dichlorphenamide] | -0.34 | -0.217 | -0.00386 | 0.196 | -0.409 | -0.301
42 | COc1c(N2CCNC(C)C2)c(F)cc2c(=O)c(C(=O)O)cn(C3CC3)c12 (stereo not given) [Gatifloxacin] | -0.517 | 0.0619 | -0.124 | 0.333 | -0.446 | 0.0101
43 | Nc1c(Br)cc(Br)cc1CN[C@H]1CC[C@H](O)CC1 [Ambroxol hydrochloride] | -0.487 | 0.757 | -0.529 | -0.141 | -0.428 | -0.0836
44 | NCCc1ccc(O)c(O)c1 [Dopamine hydrochloride] | -0.272 | 0.0633 | 0.184 | -0.446 | -0.377 | -0.485
45 | O=C(O)COC(=O)Cc1ccccc1Nc1c(Cl)cccc1Cl [Aceclofenac] | -0.449 | -0.174 | -0.423 | -0.27 | -0.383 | -0.402
46 | Clc1ccc(CO/N=C(\Cn2ccnc2)c2ccc(Cl)cc2Cl)c(Cl)c1 [Oxiconazole Nitrate] | 0.391 | 1.11 | 1.4 | 1.62 | 0.64 | 0.784
47 | Cc1ccccc1N1C(=O)c2cc(S(N)(=O)=O)c(Cl)cc2NC1C (stereo not given) [Metolazone] | -0.495 | -0.0744 | -0.881 | 0.441 | -0.436 | -0.348
48 | CCOC(=O)c1ccc(OC(=O)CCCCCNC(=N)N)cc1 [Gabexate mesilate] | -0.44 | 0.019 | 0.196 | 0.0139 | -0.481 | -0.456
49 | CC(=O)OCC1=C(C(=O)O)N2C(=O)[C@@H](NC(=O)Cc3cccs3)[C@H]2SC1 [Cephalothin sodium salt] | -0.468 | -0.884 | -0.46 | -0.115 | -0.456 | -0.652
50 | Cc1[nH]c(=O)c(C#N)cc1-c1ccncc1 [Milrinone] | -0.393 | 0.29 | -0.171 | -0.0695 | -0.351 | -0.372
